Experimental data taken from PubChem BioAssay (NCATS).
Inconclusive results are not listed. Active and inactive are the calls of the source. Unless noted, the call rests on the fitted dose curve; in most records, active means well fitted curve in the direction sought with a large enough effect; inconclusive means small, poorly fitted or top-dose-only effect, or another doubt; inactive means no such curve, though single readings can be large; an effect the other way counts as inactive or inconclusive.

Legend:
[1] = Cell Viability - BJ (AID 421; calls by dose curve;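 further: potency means the concentration at half of the fitted maximal effect; cells exposed to compound for 40 hours at 37 °C before readout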); details: BJ fibroblast viability, qHTS
In short: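 Luminescent ATP signal (CellTiter-Glo, 20 min at room temperature) served as the read-out of viable BJ cells after 40 hours of compound treatment. Responses were scaled between DMSO and 100 uM tamoxifen, and AC50 values were obtained by Hill modeling.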

[2] = Cell Viability - Jurkat (AID 426;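 active means dose-dependent loss of cell ATP signal giving a full or clear fitted curve, ranked by lower potency value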; further: potency means the concentration at half of the fitted maximal effect); details: qHTS
In short: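 Seed 5000 Jurkat E6-1 cells/well; add compound; incubate 40 hr at 37 °C; add CellTiter-Glo; wait 20 min at room temperature; read luminescence. Fit concentration-response with Hill equation for AC50.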

[3] = Cell Viability - Hek293 (AID 427;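 active means compounds whose dose-response curve shows a full or clear partial loss of cell viability, called from curve shape rather than a numeric limit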;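 further: potency means the concentration at half of the fitted maximal effect; cells exposed to compound for 40 hours at 37 °C before reading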); details: qHTS
In short: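 Luminescent ATP read-out (CellTiter-Glo, 20 min RT) after 40 hr compound exposure at 37 °C in complete medium. Signal normalized to DMSO (basal) and 100 uM tamoxifen (100% inhibition); concentration-response fitted with the standard Hill equation to give AC50.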

[4] = Cell Viability - HepG2 (AID 433; calls by dose curve;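 further: potency means the concentration at half of the fitted maximal effect; potency for ATP loss meaning cytotoxicity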); details: qHTS
In short: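 HepG2 hepatocellular carcinoma cells (1500/well) were treated with compounds for 40 h at 37 °C in complete medium; intracellular ATP was read by CellTiter-Glo luminescence. Data were normalized to DMSO and 100 uM tamoxifen, and AC50 came from Hill fits.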

[5] = Cell Viability - MRC5 (AID 434; calls by dose curve;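 further: potency means the concentration at half of the fitted maximal effect; potency reflects cytotoxicity seen as loss of intracellular ATP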); details: MRC5 lung fibroblast viability, qHTS
In short: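 MRC5 normal human lung fibroblasts, 1500 cells/well, exposed to compound for 40 hr at 37 C. Cellular ATP was read by CellTiter-Glo luminescence; data normalized to DMSO and 100 uM tamoxifen, with AC50 from Hill fits.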

[6] = Cell Viability - SK-N-SH (AID 435; calls by dose curve;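 further: potency means the concentration at half of the fitted maximal effect; compound exposure lasted 40 h at 37 °C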); details: SK-N-SH neuroblastoma cell viability qHTS
In short: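 SK-N-SH human neuroblastoma cells (1500/well) were exposed to compounds in complete medium for 40 h at 37 °C, and intracellular ATP was then measured by CellTiter-Glo luminescence. AC50 was taken from Hill fits, normalized to DMSO and 100 uM tamoxifen.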

[7] = target: Mitogen-activated protein kinase 10 (Mus musculus) (UniProt Q61831); assay: JNK3 AlphaScreen Assay (AID 530; active means well fitted curve in either direction with a large enough effect, not every such curve was filed as active;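 further: kinase came from lysate of stimulated human HepG2 cells; signal reports phosphorylation of biotinylated GST-cJun 1-79 at Ser73 with 10 µM ATP; on the % scale 0 is the no-effect control and ±100 the full control effect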); details: JNK3 lysate, c-Jun phosphorylation; series mostly up to 57.1 µM
In short: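 qHTS format: compounds tested as titrations against IL-1beta/TNF-alpha-activated HepG2 lysate JNK3 with biotin-GST-cJun substrate and 10 uM ATP at room temperature. Loss of anti-phospho-cJun AlphaScreen signal indicates inhibition.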

[8] = Cell Viability - N2a (AID 540); details: N2a mouse neuroblastoma cell viability; activity change, negative = cytotoxicity: at 92.2 µM (top of the series);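 further: plate controls were DMSO alone for no effect and tamoxifen control for full effect; nearly all actives have a fitted effect of over 45% in size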
In short: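 First, 1500 N2a cells per well incubate 5 hr at 37 °C; next, compounds are added and incubated 40 hr at 37 °C; finally CellTiter-Glo is added and luminescence read after 20 min, with AC50 derived by Hill modeling.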

[9] = Cell Viability - NIH 3T3 (AID 541); details: NIH 3T3 cell viability, qHTS; activity change, negative = cytotoxicity: at 92.2 µM (top of the series);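 further: plate controls were DMSO alone for no effect and tamoxifen positive control for full effect; nearly all actives have a fitted effect of over 25% in size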
In short: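 AC50 values reflect concentration-dependent loss of intracellular ATP in NIH 3T3 cells after 40 hr treatment in complete culture medium, quantified by luciferase-based luminescence.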

[10] = Cell Viability - HUV-EC-C (AID 542); details: HUV-EC-C endothelial cell viability, qHTS; series mostly up to 92.2 µM; further: on the % scale 0 is the no-effect control and ±100 the full control effect; nearly all actives have a fitted effect of over 35% in size
In short: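 Decrease in cellular ATP, quantified by luciferase luminescence, reflects toxicity in normal human vascular endothelial HUV-EC-C cells given compound for 40 hr in complete culture medium. Values are AC50s from concentration-response curves.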

[11] = Cell Viability - H-4-II-E (AID 543); details: H-4-II-E rat hepatoma viability; series mostly up to 92.2 µM; further: on the % scale 0 is the no-effect control and ±100 the full control effect; nearly all actives have a fitted effect of over 35% in size
In short: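 Here, cytotoxicity is measured in the rat hepatoma line H-4-II-E as loss of intracellular ATP after 40 hr compound treatment, detected by luciferase luminescence.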

[12] = Cell Viability - Renal Proximal Tubule (AID 545); details: renal proximal tubule cells viability, primary cells of rat origin; series mostly up to 91.7 µM; further: nearly all actives have a fitted effect of over 40% in size
In short: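 Primary rat renal proximal tubule cells (1000/well) were treated with compounds for 40 hr at 37 °C in complete medium. Intracellular ATP was measured by CellTiter-Glo luminescence, and AC50 values came from Hill-equation fits of concentration-response data.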

[13] = Cell Viability - Mesenchymal (AID 546); details: mesenchymal cells viability, qHTS; series mostly up to 91.7 µM;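 further: cells exposed to compound for 40 hours before reading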
In short: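 Human kidney mesenchymal cells from normal renal glomeruli, 1000 cells/well, rested 5 hr at 37 °C, then treated 40 hr at 37 °C in complete medium. Cellular ATP read by CellTiter-Glo luminescence; AC50 from Hill-equation fits.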

[14] = Cellular Toxicity (caspase-3) HepG2 (AID 654); details: HepG2 caspase-3 activation, luminescence; series mostly up to 92.2 µM;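 further: cells exposed to compound for 16 hours before reading; 0% = DMSO alone and 100% = caspase signal from 100 µM tamoxifen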
In short: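 qHTS, HepG2, 1500 cells/well, complete medium; cpd 16 h 37 °C; Caspase-Glo 3/7, 20 min RT; lum. Norm: DMSO vs 100 uM tamoxifen; AC50 Hill fit.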

[15] = Cellular Toxicity (caspase-3) Jurkat (AID 655); details: Jurkat caspase-3 activation, luminescence; caspase-3 activation: at 92.2 µM (top of the series), DMSO = 0%, tamoxifen = 100%;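 further: cells exposed to compound for 16 h at 37 °C before reading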
In short: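 Jurkat cells (5000/well) in complete medium were treated with compounds for 16 hr at 37 °C, then Caspase-Glo 3/7 luminescence was read after 20 min at room temperature. Data normalized to DMSO (basal) and 100 uM tamoxifen (100%); AC50 from Hill fit.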

[16] = Cellular Toxicity (caspase-3) HUV-EC-C (AID 656); details: HUV-EC-C cells, caspase-3 activation (apoptosis), vehicle = 0, 100 µM tamoxifen = 100%; series mostly up to 92.2 µM
In short: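 HUV-EC-C endothelial cells, 1000/well, were pre-incubated 5 hr at 37°C, then exposed to compounds for 16 hr at 37°C. Caspase-Glo 3/7 luminescence was read after 20 min at room temperature. AC50 came from Hill fits, normalized to DMSO and 100 uM tamoxifen.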

[17] = Cellular Toxicity (caspase-3) SHSY5Y (AID 657); details: SH-SY5Y caspase-3 activation, DMSO zero, 10 µM staurosporine = 100%; series mostly up to 91.7 µM
In short: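 SH-SY5Y human neuroblastoma cells (1500/well) were treated with compounds for 16 h at 37 °C, then Caspase-Glo 3/7 luminescence was read after 1 h at room temperature. Data normalized to DMSO and 10 uM staurosporine; AC50 from Hill fits.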

[18] = Cellular Toxicity (caspase-3) BJ (AID 658); details: BJ fibroblasts, luminescence, normalized: DMSO 0%, staurosporine 100%; series mostly up to 91.7 µM
In short: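 BJ human foreskin fibroblasts, 1000 cells/well, treated 16 hours at 37 °C in complete medium; caspase 3/7 activity by Caspase-Glo luminescence after 1 hr at room temperature. Normalized to DMSO and 10 uM staurosporine; AC50 from Hill fits.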

[19] = Cellular Toxicity (caspase-3) MRC-5 (AID 659); details: MRC-5 cells, luminescence, normalized: DMSO 0%, 10 µM staurosporine 100%; series mostly up to 91.7 µM
In short: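 MRC-5 human normal lung fibroblasts, 1500 cells/well, treated 16 h at 37 °C in complete medium. Caspase 3/7 measured by Caspase-Glo luminescence after 1 h at room temperature. Normalized to DMSO and 10 uM staurosporine; AC50 from Hill fit.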

[20] = Cell Viability - SH-SY5Y (AID 544); details: SH-SY5Y neuroblastoma cell viability; viability change, negative = cytotoxic: at 92.2 µM (top of the series); further: nearly all actives have a fitted effect of over 55% in size
In short: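 Cytotoxicity is scored as a concentration-dependent fall in intracellular ATP in human SH-SY5Y cells treated 40 hr in complete culture medium. Potency is expressed as AC50 from a Hill equation fit.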

CC(C)(C)OCC1CO1 (configuration not stated)
inactive: Potency [1] > 92 µM | Potency [2] > 92 µM | Potency [3] > 92 µM | Potency [4] > 92 µM | Potency [5] > 92 µM | Potency [6] > 92 µM | outcome [7] | activity change, negative = cytotoxicity [8] 3.76% | Potency [9] | Potency [10] | Potency [11] | Potency [12] | Potency [13] | Potency [14] | caspase-3 activation [15] 0.113% | outcome [16] | outcome [17] | outcome [18] | outcome [19]

CC(C)C=O
inactive: Potency [1] > 92 µM | Potency [2] > 92 µM | Potency [3] > 92 µM | Potency [4] > 92 µM | Potency [5] > 92 µM | Potency [6] > 92 µM | outcome [7] | activity change, negative = cytotoxicity [8] -13.8% | Potency [9] | Potency [10] | Potency [11] | Potency [12] | Potency [13] | Potency [14] | caspase-3 activation [15] 0.00972% | outcome [16] | outcome [17] | outcome [19]

Cc1cc(C)cc([N+](=O)[O-])c1
inactive: Potency [1] > 92 µM | Potency [2] > 92 µM | Potency [3] > 92 µM | Potency [4] > 92 µM | Potency [5] > 92 µM | Potency [6] > 92 µM | outcome [7] | activity change, negative = cytotoxicity [8] -7.51% | Potency [9] | Potency [10] | Potency [11] | Potency [13] | caspase-3 activation [15] -1.49% | outcome [16] | outcome [17] | outcome [18]

N#CC1(O)CCCCC1
inactive: Potency [1] > 92 µM | Potency [2] > 92 µM | Potency [3] > 92 µM | Potency [4] > 92 µM | Potency [5] > 92 µM | Potency [6] > 92 µM | outcome [7] | activity change, negative = cytotoxicity [8] 14.1% | Potency [9] | Potency [10] | Potency [20] | Potency [12] | Potency [13] | caspase-3 activation [15] 1.9% | outcome [16] | outcome [17] | outcome [18] | outcome [19]

CC(=O)c1ccc([N+](=O)[O-])cc1
inactive: Potency [1] > 92 µM | Potency [2] > 92 µM | Potency [3] > 92 µM | Potency [4] > 92 µM | Potency [5] > 92 µM | Potency [6] > 92 µM | outcome [7] | activity change, negative = cytotoxicity [8] 0.428% | Potency [9] | Potency [10] | Potency [11] | Potency [20] | Potency [13] | Potency [14] | caspase-3 activation [15] 0.818% | outcome [16] | outcome [17] | outcome [18] | outcome [19]

O=c1[nH][nH]c(=O)c2cc([N+](=O)[O-])ccc12
inactive: Potency [1] > 92 µM | Potency [2] > 92 µM | Potency [3] > 92 µM | Potency [4] > 92 µM | Potency [5] > 92 µM | Potency [6] > 92 µM | outcome [7] | activity change, negative = cytotoxicity [8] 11.9% | Potency [9] | Potency [10] | Potency [11] | Potency [20] | Potency [13] | Potency [14] | caspase-3 activation [15] -0.126% | outcome [16] | outcome [17] | outcome [18] | outcome [19]

NC(=O)CCCCC(N)=O
inactive: Potency [1] > 92 µM | Potency [2] > 92 µM | Potency [3] > 92 µM | Potency [4] > 92 µM | Potency [5] > 92 µM | Potency [6] > 92 µM | outcome [7] | activity change, negative = cytotoxicity [8] -5.03% | Potency [9] | Potency [10] | Potency [11] | Potency [20] | Potency [13] | Potency [14] | caspase-3 activation [15] 2.15% | outcome [16] | outcome [17] | outcome [18] | outcome [19]

Cc1cccc([N+](=O)[O-])c1C(=O)O
inactive: Potency [1] > 92 µM | Potency [2] > 92 µM | Potency [3] > 92 µM | Potency [4] > 92 µM | Potency [5] > 92 µM | Potency [6] > 92 µM | outcome [7] | activity change, negative = cytotoxicity [8] 11.2% | Potency [9] | Potency [10] | Potency [11] | Potency [20] | Potency [13] | Potency [14] | caspase-3 activation [15] 0.48% | outcome [16] | outcome [17] | outcome [18] | outcome [19]

CCCCC(CC)COC(=O)CCCCC(=O)OCC(CC)CCCC (configuration not stated)
inactive: Potency [1] > 92 µM | Potency [2] > 92 µM | Potency [3] > 92 µM | Potency [4] > 92 µM | Potency [5] > 92 µM | Potency [6] > 92 µM | outcome [7] | activity change, negative = cytotoxicity [8] 3.75% | Potency [9] | Potency [10] | Potency [20] | Potency [12] | Potency [13] | Potency [14] | caspase-3 activation [15] -0.708% | outcome [16] | outcome [17] | outcome [18] | outcome [19]

Cc1ccco1
inactive: Potency [1] > 92 µM | Potency [2] > 92 µM | Potency [3] > 92 µM | Potency [4] > 92 µM | Potency [5] > 92 µM | Potency [6] > 92 µM | outcome [7] | activity change, negative = cytotoxicity [8] 0.379% | Potency [9] | Potency [10] | Potency [11] | Potency [12] | Potency [13] | Potency [14] | caspase-3 activation [15] 0.939% | outcome [16] | outcome [17] | outcome [18] | outcome [19]

Cc1cccc(C)c1O
inactive: Potency [1] > 92 µM | Potency [2] > 92 µM | Potency [3] > 92 µM | Potency [4] > 92 µM | Potency [5] > 92 µM | Potency [6] > 92 µM | outcome [7] | activity change, negative = cytotoxicity [8] -7.98% | Potency [9] | Potency [10] | Potency [20] | Potency [12] | Potency [13] | Potency [14] | caspase-3 activation [15] -0.87% | outcome [16] | outcome [17] | outcome [18] | outcome [19]

O=[N+]([O-])c1ccccc1CCO
inactive: Potency [1] > 92 µM | Potency [2] > 92 µM | Potency [3] > 92 µM | Potency [4] > 92 µM | Potency [5] > 92 µM | Potency [6] > 92 µM | outcome [7] | activity change, negative = cytotoxicity [8] -12.5% | Potency [9] | Potency [10] | Potency [11] | Potency [12] | Potency [13] | Potency [14] | outcome [16] | outcome [17] | outcome [18] | outcome [19]
